We go through nine compounds from PubChem BioAssay.

Activity calls are given as the source filed them. Unless noted, how the calls were made is not given here.

Assay [1] can be described thus: compound effects on lung adenocarcinoma cell viability – A549, calcein-AM fluorescence, 48 h, basal, profiling panel (AID 1162). Further: test concentration not given here. As to conditions: higher = more signal.
A short description of assay [2]: compound effects on differentiated 3T3-L1 adipocyte viability – cell-based, 3T3-L1 adipocytes, calcein-AM fluorescence, 48 h, basal, profiling panel (AID 1163). Further: test concentration not given here. Particulars: 3T3-L1 adipocytes viability, higher = more signal.
Assay [3] in a line: compound effects on hepatocellular carcinoma cell viability – HepG2, calcein-AM fluorescence, 48 h, basal, profiling panel (AID 1164). Further: test concentration not given here. As to conditions: higher = more signal.
Assay [4] can be described thus: compound effects on multiple myeloma cell viability – MM1S, calcein-AM fluorescence, 48 h, basal, profiling panel (AID 1165).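 Further: viability of MM1S multiple myeloma cells under basal unstimulated conditions; test concentration not given here.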 Particulars: higher = more signal.
Assay [5] is described as follows: calcein-AM signal in unstimulated myeloma cells – cell-based, calcein-AM fluorescence, 48 h, PK04 Diversity Set, profiling panel (AID 1166).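 Further: cells grown under basal conditions without added stimulus; test concentration not given here.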 As to conditions: RPMI8226 myeloma viability, higher = more signal.
The nature of assay [6]: JC-1 mitochondrial signal, unstimulated HepG2 cells – cell-based, JC-1 fluorescence, 24 h, 100 nL compound, profiling panel (AID 1167). Further: test concentration not given here. Particulars: HepG2 mitochondrial potential, higher = more signal.
Assay [7] is described as follows: JC-1 mitochondrial signal, unstimulated adipocytes – cell-based, JC-1 fluorescence, 3T3-L1 adipocytes, 24 h, 100 nL compound, profiling panel (AID 1168). Further: test concentration not given here. As to conditions: JC-1 mitochondrial fluorescence, higher = more signal, called active from +8 up or from −8 down.
Assay [8] is described as follows: JC-1 mitochondrial signal, unstimulated myeloma cells – cell-based, JC-1 fluorescence, RPMI8226, 24 h, 100 nL compound, profiling panel (AID 1169). Further: test concentration not given here. As to conditions: JC-1 mitochondrial potential fluorescence, higher = more signal.
Assay [9] is described as follows: JC-1 mitochondrial signal, unstimulated MM1S myeloma – cell-based, JC-1 fluorescence, 24 h, 100 nL compound, profiling panel (AID 1170). Further: test concentration not given here. Particulars: MM1S mitochondrial potential, higher = more signal.
Assay [10] is described as follows: resazurin metabolic signal in A549 cells – cell-based, resazurin fluorescence, 24 h, PK04 Diversity Set, profiling panel (AID 1171). Further: test concentration not given here. Particulars: A549 viability, higher = more signal, called active from +8 up or from −8 down.
The nature of assay [11]: resazurin metabolic signal in HepG2 cells – cell-based, resazurin fluorescence, 24 h, PK04 Diversity Set, profiling panel (AID 1172). Further: test concentration not given here. Particulars: HepG2 viability, higher = more signal.
Assay [12] is described as follows: budding yeast growth changes without added modifier – OD600, strain BY4716, 24 h, basal condition, primary screen (AID 1173). As to conditions: S. cerevisiae BY4716 growth, OD600, 24 h; higher = more signal, called active from +8 up or from −8 down.
Assay [13] is described as follows: viability profiling in MM1S myeloma cells – cell-based, resazurin fluorescence, basal, 24 h, PK04 Diversity Set, profiling panel (AID 1174). Further: test concentration not given here. As to conditions: higher = more signal, called active from +8 up or from −8 down. (In general: Alamar Blue is a resazurin reagent that responds to reducing activity.)
Assay [14] deals with Dihydroorotate dehydrogenase (quinone), mitochondrial (Plasmodium falciparum (isolate 3D7)) (UniProt Q08210). In words: inhibition of P. falciparum DHODH – biochemical, C-terminal His tag, absorbance 600 nm, primary screen (AID 1175).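 Further: recombinant parasite enzyme with a five histidine tag at its C terminus; test concentration not given here.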 As to conditions: PfDHODH enzyme, DCIP absorbance 600 nm; higher = more signal, called active from +8 up or from −8 down.
Assay [15] can be described thus: inhibition of PAO1 biofilm formation – strain PAO1, LB-PBS medium, absorbance 600 nm, primary screen (AID 1176). Further: test concentration not given here. As to conditions: P. aeruginosa PAO1 growth/biofilm, A600, 12 h; higher = more signal.
The nature of assay [16]: growth modulation of vineyard yeast isolate – strain RM11-1a, OD600, basal, 24 h, primary screen (AID 1177).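 Further: cultures grown under basal conditions with no added stressor; test concentration not given here.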 As to conditions: S. cerevisiae RM11-1a growth, OD600, 24 h; higher = more signal, called active from +8 up or from −8 down.
A short description of assay [17]: growth of efflux-deficient E. coli DRC39 – strain DRC39, OD650, 24 h, E. coli filamentation inducers, primary screen (AID 1178).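 Further: growth measured as culture turbidity by optical density at 650 nm; test concentration not given here.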 As to conditions: E. coli DRC39 acrAB, higher = more signal, called active from +8 up or from −8 down.
The nature of assay [18]: growth of efflux-deficient E. coli DRC39 – strain DRC39, OD650, 48 h, E. coli filamentation inducers, primary screen (AID 1179).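 Further: screen aims at cell division blockers that make cells filament.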 As to conditions: E. coli DRC39 delta-acrAB growth, higher = more signal, called active from +8 up or from −8 down.
Assay [19] can be described thus: viability profiling in RPMI8226 myeloma cells – cell-based, resazurin fluorescence, basal, 24 h, PK04 Diversity Set, profiling panel (AID 1180).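 Further: RPMI8826 multiple myeloma cell line at 5000 cells per well; test concentration not given here.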 Particulars: higher = more signal.
Assay [20] addresses E3 ubiquitin-protein ligase XIAP (Homo sapiens) (UniProt P98170). In words: small molecules binding XIAP protein – biophysical, small-molecule microarray, fluorescence 635 nm, primary screen (AID 1181).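 Further: score merges 667 nm emission and signal to noise over triplicate slides.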 Particulars: higher = more signal.

Chain of E3 ubiquitin-protein ligase XIAP (Homo sapiens) (P98170 whole entry, looked up): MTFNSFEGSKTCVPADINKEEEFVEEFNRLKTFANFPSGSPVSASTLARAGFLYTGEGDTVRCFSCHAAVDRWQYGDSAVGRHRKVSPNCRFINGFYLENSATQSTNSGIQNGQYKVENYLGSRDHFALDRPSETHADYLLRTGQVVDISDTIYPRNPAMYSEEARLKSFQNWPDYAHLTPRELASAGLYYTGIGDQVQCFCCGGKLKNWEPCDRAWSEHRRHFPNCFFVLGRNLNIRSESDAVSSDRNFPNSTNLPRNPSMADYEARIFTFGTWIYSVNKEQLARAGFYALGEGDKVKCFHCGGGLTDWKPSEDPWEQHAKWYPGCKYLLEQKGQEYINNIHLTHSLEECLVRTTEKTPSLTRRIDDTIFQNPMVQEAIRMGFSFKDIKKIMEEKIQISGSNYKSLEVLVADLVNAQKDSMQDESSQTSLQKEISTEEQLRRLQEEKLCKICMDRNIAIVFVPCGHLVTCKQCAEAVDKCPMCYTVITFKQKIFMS
Chain of Dihydroorotate dehydrogenase (quinone), mitochondrial (Plasmodium falciparum (isolate 3D7)) (Q08210 whole entry, looked up): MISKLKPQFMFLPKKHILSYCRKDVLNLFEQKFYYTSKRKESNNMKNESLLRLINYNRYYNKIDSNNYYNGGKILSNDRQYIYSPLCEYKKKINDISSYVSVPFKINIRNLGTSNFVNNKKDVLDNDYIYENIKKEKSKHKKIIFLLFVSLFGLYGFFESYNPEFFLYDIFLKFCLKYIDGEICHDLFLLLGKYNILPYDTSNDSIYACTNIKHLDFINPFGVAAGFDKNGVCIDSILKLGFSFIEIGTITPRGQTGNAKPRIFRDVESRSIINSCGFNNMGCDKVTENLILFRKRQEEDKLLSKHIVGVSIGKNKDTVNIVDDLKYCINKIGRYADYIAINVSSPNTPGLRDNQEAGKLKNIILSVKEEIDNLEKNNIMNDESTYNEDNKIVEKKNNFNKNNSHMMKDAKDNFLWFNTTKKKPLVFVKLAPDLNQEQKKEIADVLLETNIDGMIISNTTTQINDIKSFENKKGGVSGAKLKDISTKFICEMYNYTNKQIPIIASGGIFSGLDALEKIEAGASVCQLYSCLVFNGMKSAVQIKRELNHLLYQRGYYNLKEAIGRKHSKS

For the compound `CCCCNC(=O)c1ccc(C#C[Si](C(C)C)(C(C)C)C(C)C)c(OC(C)=O)c1`, the z-score in assay [1] was -0.487; in assay [2], 0.95; in assay [3], -2.45; in assay [4], -2.22; in assay [5] it was -4.09; in assay [6], -2.34. Moreover, the z-score is -0.281 (inactive) in assay [7]; -1.1 in assay [8]; -1.04 in assay [9]; -0.363 (inactive) in assay [10]; 0.236 in [11]; -0.152 (inactive) in assay [12]. Moreover, the z-score in assay [13] was 0.219 (inactive); in assay [15] it was -0.623 (inactive); in assay [16], 0.0679 (inactive); in assay [17], 0.119 (inactive); in assay [18], -0.0634 (inactive); in assay [19] it was 0.234. Moreover, the composite z-score in assay [14] was -1.29 (inactive); in [20], -0.165.
Turning to `COCCOC(=O)N1C(=O)[C@@]2(c3cc(C#CCCO)ccc31)[C@H](c1ccccc1OCCO)N1[C@H](c3ccccc3)[C@H](c3ccccc3)OC(=O)[C@H]1[C@@H]2C(=O)N1CCCCCCC1`, the z-score in assay [1] was 0.66; in [2], 0.961; in assay [3], 1.03; in assay [4], 0.115; in [5], -0.004; in assay [6], 0.454. Further, the z-score in assay [7] is 0.339 (inactive); in [8], -0.155; in [9], -1.31; in assay [10], 0.596 (inactive); in assay [11], 0.543; in [12], 0.971 (inactive). Moreover, the z-score in assay [13] was -0.649 (inactive); in [15] it was 1.32 (inactive); in assay [16] it was 2.11 (inactive); in assay [17], -0.255 (inactive); in assay [18], 0.343 (inactive); in [19], 0.484. In addition, the composite z-score in assay [14] is 0.495 (inactive); in [20], 0.236.
Consider `CCCNC(=O)[C@@]1(Sc2ccc(C)cc2)CC(=O)N(C2CCCCC2)[C@@H]1c1ccc(CO)cc1I`, for which the z-score in assay [1] is 0.14; in assay [2] it was 0.53; in assay [3], 0.265; in assay [4], -2.15; in assay [5] it was -2.58; in assay [6], -0.478. Moreover, the z-score in [7] was -0.764 (inactive); in assay [8], -0.503; in assay [9], -1.04; in assay [10] it was 0.696 (inactive); in [11], -0.0096; in [12] it was -1.07 (inactive). The z-score in assay [13] was 0.0674 (inactive); in [15], 0.627 (inactive); in assay [16] it was -1.15 (inactive); in assay [17], 0.29 (inactive); in assay [18], 0.0883 (inactive); in [19] it was -1.1. For the same compound, the composite z-score was -0.198 (inactive) in assay [14] and -0.321 in assay [20].
As for `CCOC(=O)C[C@H]1[C@H](OC(=O)c2cc3ccccc3oc2=O)[C@@H](NC(=O)c2ccc3ccccc3c2)c2cc(OCCCO)ccc2N1C(=O)Cc1ccc(OC)cc1`, the z-score in assay [1] was -0.103; in [2], 0.528; in assay [3] it was -0.425; in assay [4], 0.226; in [5] it was 0.0557; in [6], -0.527. The z-score in assay [7] is 0.06 (inactive); in [8], -0.229; in assay [9], 0.0571; in assay [10], 0.379 (inactive); in [11] it was 0.98; in [12], -0.399 (inactive). In addition, the z-score in assay [13] is -0.0697 (inactive); in assay [15], -0.304 (inactive); in assay [16], 0.0085 (inactive); in assay [17], 0.406 (inactive); in [18], -0.224 (inactive); in [19] it was -0.137. Besides, the composite z-score was 0.0533 (inactive) in assay [14] and -0.169 in [20].
For `COC(=O)[C@@]1(Cc2ccccc2CN=[N+]=[N-])N=C(c2ccc(OCCCO)cc2)O[C@H]1c1ccccc1CN=[N+]=[N-]`, the z-score was -3.82 in assay [1]; 0.522 in assay [2]; -5.01 in [3]; -3.56 in assay [4]; -3.89 in assay [5]; -0.86 in assay [6]. In addition, the z-score in [7] is -1.38 (inactive); in [8], -1.07; in assay [9] it was -2.09; in assay [10], -2.82 (inactive); in assay [11], -1.67; in [12], 1.66 (inactive). For the same compound, the z-score in assay [13] was -4.85 (inactive); in [15], 2.8 (inactive); in assay [16], 2.88 (inactive); in [17], 1.53 (inactive); in [18] it was -0.47 (inactive); in assay [19] it was -4.32. Further, the figures for the composite z-score in assay [14] and in assay [20] were 2.46 (inactive) and -0.113, respectively.
As for `COc1cc(CO)cc(I)c1O[C@H]1C=C(C(=O)NCCO)C[C@@H](NCC2CCCCC2)[C@@H]1O`, the z-score in [1] is 1.31; in [2] it was 0.13; in assay [3], 0.407; in assay [4], -0.235; in assay [5], 0.893; in [6], 1.25. For the same compound, the z-score in assay [7] is -0.328 (inactive); in [8], -0.561; in assay [9], -1.5; in assay [10], 0.258 (inactive); in [11], 0.361; in assay [12], -0.964 (inactive). Further, the z-score was -0.221 (inactive) in assay [13]; -0.107 (inactive) in assay [15]; -0.489 (inactive) in assay [16]; 1.45 (inactive) in assay [17]; 0.866 (inactive) in [18]; 0.428 in assay [19]. The composite z-score in assay [14] is -0.257 (inactive); in [20] it was 0.0831.
Consider `CN(C)C(=O)[C@]1(CCS(=O)(=O)c2ccccc2)N=C(c2ccc(OCCCO)cc2)O[C@@H]1c1ccccc1`, for which the z-score is -1.05 in assay [1]; 1.02 in [2]; -0.416 in assay [3]; -0.675 in assay [4]; -0.76 in [5]; 1.34 in assay [6]. Besides, the z-score in assay [7] is -0.132 (inactive); in [8], -0.783; in [9], -1.24; in assay [10], -0.482 (inactive); in [11] it was 1.4; in assay [12] it was -0.265 (inactive). The z-score in [13] is -0.342 (inactive); in assay [15] it was -0.484 (inactive); in assay [16], -0.315 (inactive); in assay [17], 0.582 (inactive); in assay [18], -0.0986 (inactive); in assay [19], -0.155. Moreover, the composite z-score in [14] was 0.524 (inactive); in assay [20], 0.0651.
Turning to `COCCCNC(=O)[C@@]1(Sc2ccc(C)cc2)CC(=O)N(Cc2ccccc2Cl)[C@@H]1c1ccc(CO)cc1I`, the z-score in [1] was 0.217; in assay [2], 0.0816; in [3], -0.115; in assay [4], -1.88; in assay [5], -2.32; in [6], -0.51. Moreover, the z-score is -0.695 (inactive) in [7]; -0.175 in [8]; -1.76 in [9]; -0.268 (inactive) in assay [10]; 0.0727 in assay [11]; -3.06 (inactive) in assay [12]. For the same compound, the z-score was -3.21 (inactive) in assay [13]; 0.242 (inactive) in [15]; -1.07 (inactive) in assay [16]; 0.0085 (inactive) in assay [17]; -0.0682 (inactive) in assay [18]; -2.38 in [19]. Also, the composite z-score was -2.66 (inactive) in [14] and -0.138 in [20].
In the case of `Cc1ccc(S[C@]2(C(=O)NCC(C)C)CC(=O)N(C3Cc4ccccc4C3)[C@@H]2c2ccc(CO)cc2I)cc1`, the z-score in assay [1] is 0.168; in assay [2] it was -0.492; in [3], -0.455; in assay [4] it was -2.37; in assay [5], -2.6; in assay [6] it was -0.534. Further, the z-score in [7] was -0.233 (inactive); in assay [8], -0.107; in assay [9], -1.76; in [10], -0.105 (inactive); in assay [11] it was 0.0073; in assay [12], -1.51 (inactive). In addition, the z-score is -2.16 (inactive) in assay [13]; 0.503 (inactive) in [15]; 0.207 (inactive) in assay [16]; -0.0452 (inactive) in assay [17]; -0.138 (inactive) in [18]; -2.55 in assay [19]. Also, the composite z-score is -0.0634 (inactive) in assay [14] and -0.214 in assay [20].
